The record followed here is PubChem BioAssay AID686978 (National Center for Advancing Translational Sciences (NCATS), 2013).

Structures are written as SMILES. Screen size: about 420,000 compounds; about 64,000 (15%) were called active. Roughly 27% stayed inconclusive and do not appear here. The call rests on the fitted dose curve; in most records, active means well fitted inhibition curve with a large enough effect; inconclusive means small, poorly fitted or top-dose-only effect; inactive means flat fitted curve, though single readings scatter. Only a sample is shown. A call without a number means that no potency is given here.
Potency means the concentration at half of the fitted maximal effect.

This assay can be described thus: qHTS for Inhibitors of human tyrosyl-DNA phosphodiesterase 1 (TDP1): qHTS in cells in absence of CPT. Further: nearly all actives have a fitted effect of over 55% in size. The following applies: DT40 Tdp1-/- hTDP1 cells, no CPT, ATP luminescence, 48 h; activity change, negative = growth inhibition: at 46.2 µM (top of the series). The essentials: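 Compound effects on proliferation are scored in DT40 Tdp1-/-;hTDP1 cells in the absence of CPT. ATP levels (CellTiter-Glo luminescence) are recorded after a ≥48 hr, 37 °C incubation.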
For `CCNC(=O)COC(=O)/C=C/c1c(C)nn(Cc2cccc(OC)c2)c1Cl`, the Potency result is “inactive”.
For `COc1ccc(C(=O)c2c(C)c(CCC#N)n3ccccc23)c(OC)c1`, the Potency was 20.6 µM (active).
With `COC(=O)[C@H]1Cc2cnoc2C[C@]1(C)C(=O)O`, the Potency result is “inactive”.
Take `Cc1ccc(CC2CC(=O)N(c3ccc4c(c3)OCCO4)C2=O)cc1` (stereo not drawn): the Potency result is “inactive”.
Regarding `CC(C)C[C@@H](CO)N1CCN(Cc2ccc(O)cc2)CCC1=O`, the Potency result was “inactive”.
The result for `CCOC(=O)N1CCN(S(=O)(=O)c2ccc3c(c2)C(C)C(=O)N3)CC1` (stereo not drawn) reads “inactive”.
The result for `O=C(Nc1cc(-c2nc3ccccc3o2)ccc1Cl)c1cc([N+](=O)[O-])ccc1N1CCOCC1` reads “inactive”; that for `CCC(C)N(C(=O)COC(=O)c1nc(Cl)ccc1Cl)C1CCS(=O)(=O)C1` (stereo not drawn), “inactive”; that for `CCCOC(=O)CC1C(=O)NCCN1Cc1ccc(F)cc1` (stereo not drawn), “inactive”.
In the case of `COc1ccc(/C=C(\NC(=O)c2ccc(OCC(C)C)cc2)C(=O)OCc2ccco2)cc1`, the Potency is 16.4 µM (active).
`CC(=NCc1ccco1)C1=C(O)c2ccccc2C1=O`: the Potency entry was “inactive”.
As for `O=C(c1cn2ccccc2n1)N1CCc2c([nH]c3ccccc23)C1c1ccccn1` (stereo not drawn), the entry is “inactive”; as for `Cn1c(N)cc(=O)n(C)c1=S`, “inactive”; as for `O=C(c1ccc(Cl)cc1)N1N=C(c2ccccn2)CC1(O)C(F)(F)F` (stereo not drawn), 14.6 µM (active).
In the case of `COC(=O)c1sccc1-n1cccc1C(=O)C(=O)N1CCCCC1`, the Potency result was “inactive”.
As for `C=CCC(Nc1ccccc1)c1cccc(OC)c1OC` (stereo not drawn), the entry is “inactive”; as for `O=C(Cn1nnc(-c2ccc3c(c2)OCO3)n1)NCc1ccco1`, “inactive”; as for `CN1CCN(C(CNC(=O)c2ccccc2F)c2ccc3c(c2)OCO3)CC1` (stereo not drawn), “inactive”.
As for `Cc1ccccc1CC1(CO)CCCN(C(=O)c2cc(-c3ccccc3)no2)C1` (stereo not drawn), the figure is 29.1 µM (active); as for `COc1ccc2c(c1)c1nc3n(c(=O)c1n2CC(=O)Nc1ccccc1)CCS3`, “inactive”.
The result for `CCC1CCCCN1S(=O)(=O)Cc1ccccc1Cl` (stereo not drawn) reads “inactive”; that for `CN(C)c1ccc(CNC23CN4CN(CN(C4)C2)C3)cc1`, 18.4 µM (active); that for `Cc1ccc(S(=O)(=O)N2C[C@H]3C(=O)C[C@@H](c4cccc5ccccc45)N(S(=O)(=O)c4ccc(C)cc4)[C@H]3C[C@H]2c2ccc(Cl)cc2)cc1`, “inactive”.
Regarding `O=C(CN1CCCSc2ccccc21)N1CCN(S(=O)(=O)c2cccc(F)c2)CC1`, the Potency was 7.31 µM (active).
Turning to `COc1cc(SC)ccc1C(=O)NCCOc1ccccc1Cl`, the Potency entry was “inactive”.
As to `O=C(CCn1c(=O)oc2ccccc21)Nc1ccon1`, the Potency entry is “inactive”.
As for `CCc1ccc(CNC(=O)CCc2nc(-c3cccs3)no2)cc1`, the entry is “inactive”.
The result for `CCOC(=O)c1cc2c(=O)n3ccccc3nc2n(CC(C)C)c1=NC(=O)c1c(-c2c(F)cccc2Cl)noc1C` reads 5.8 µM (active); that for `COc1ccc(-c2n[nH]c3c2CN(C(=O)c2ccc(F)cc2)CC3)cc1`, “inactive”.
As for `CN(C)c1ccnc2sc(C(=O)c3ccccc3)c(N)c12`, the entry is “inactive”; as for `Cc1ccc(N2CC(NC(=O)Cc3cccs3)CC2=O)cc1` (stereo not drawn), “inactive”; as for `Cc1cccc(OCC(=O)Nc2ccc(NC(=O)c3ccco3)c(C)c2)c1`, 16.4 µM (active).
On to `Cc1ccc(OCC(=O)Nc2ccc(OCc3cc(=O)n4c(C)csc4n3)cc2)cc1C`, for which the Potency entry was “inactive”.
As for `COc1ccc(C(=O)Nc2c(N)nc(SCC(=O)Nc3ccc(C(C)=O)cc3)[nH]c2=O)cc1`, the entry is “inactive”.
The result for `CCNC(=O)c1cc2n(n1)CCCN(Cc1ccc(C)cc1)C2=O` reads “inactive”; that for `COc1ccc(CCNC(=O)c2ccc(CSCc3ccc(C)cc3)o2)cc1OC`, 23.1 µM (active).
The result for `CC(=O)NCc1ccc(S(=O)(=O)NC2CCN(Cc3ccccc3)CC2)cc1` reads “inactive”.
With `CCc1ccc(-n2nc(C)c3c(C)cc(=O)n(CC(=O)Nc4ccc(F)cc4C)c32)cc1`, the Potency entry is “inactive”.
The result for `Cc1sc2ncnc(N3CCC(C(=O)NNC(=O)c4ccc(F)cc4)CC3)c2c1C` reads 16.4 µM (active); that for `COc1ccc(C(=O)CSc2nccc(=O)[nH]2)cc1`, “inactive”; that for `CN1CCN(C2=NCCO2)CC1`, “inactive”.
The result for `O=C(O)C1C2C=CC(O2)C1C(=O)Nc1ccccn1` (stereo not drawn) reads “inactive”; that for `O=C(N/N=C/c1ccc(OCC2COCCO2)cc1)c1ccc(Br)cc1` (stereo not drawn), 18.4 µM (active).
As for `CCc1nc2sc3c(Cl)ncnc3c2c2c1CCCC2`, the entry is “inactive”.
In the case of `CCOc1ccc(C(=O)N2CCN(CCc3ccccn3)CC2)cc1`, the Potency result is “inactive”.
For the molecule `O=C(CCN1C(=O)c2ccncc2C1=O)Nc1ccc2c(c1)OCCO2`, the Potency entry is “inactive”.
The result for `Cc1ccc(OCCCC(=O)Nc2ccc(N3CCOCC3)cc2)cc1` reads “inactive”.
As for `Cc1ccc(S(=O)(=O)CCC(=O)Nc2nnc(CC(C)C)s2)cc1`, the figure is 16.4 µM (active); as for `CC1(C)CC(=O)C=C(c2cccc3c2Oc2ccccc2S3)C1`, “inactive”; as for `CCCCCCOc1ccc(OC(=O)c2cccnc2)cc1`, 13 µM (active).
The result for `O=C1N/C(=N\N=C\c2ccco2)SC1Cc1ccc(F)cc1` (stereo not drawn) reads “inactive”.
As for `CCOc1cccc(-n2nnnc2-c2ccc(OC)cc2)c1`, the Potency is 2.91 µM (active).
As for `CC1(C(=O)NS(=O)(=O)c2ccc(Cl)cc2)CCN1C(=O)CC1CCCC1` (stereo not drawn), the entry is “inactive”; as for `CCC(C)[C@@H](C(=O)N1CCNCC1)n1cc(CCCCN)nn1` (stereo partly drawn), “inactive”.
In the case of `CCOc1ccccc1Nc1ccc2nonc2c1[N+](=O)[O-]`, the Potency result is “inactive”.
The result for `S=C(NCCC1=CCCCC1)Nc1ccccc1` reads 23.1 µM (active).
`CN(Cc1ccccc1)C(=O)c1cn(C)c2ccc(S(=O)(=O)N3CCCCC3)cc2c1=O`: the Potency result was “inactive”.
`CC1=C2C(=O)OC(c3ccoc3)C2(C)CCC1` (stereo not drawn): the Potency entry is “inactive”.
The result for `COc1ccc(OCCCC(=O)Oc2ccc(OC)cc2)cc1` reads “inactive”; that for `O=C(N=C1SC2CS(=O)(=O)CC2N1c1ccccc1)c1ccccc1` (stereo not drawn), “inactive”; that for `CC(=O)OC(C(=O)NCCc1ccccc1)c1cccnc1` (stereo not drawn), “inactive”.
As for `O=C1COc2ccc(C(=O)COC(=O)CCOc3ccccc3)cc2N1`, the entry is “inactive”.
Take `C/C(=N/OC(=O)c1c(-c2c(F)cccc2Cl)noc1C)c1cnccn1`: the Potency entry was “inactive”.
The result for `COCCCNC(=O)Cc1ccc(-n2c(C)nc3cccnc32)cc1` reads “inactive”.
As for `CC(C)C[C@H](NC(=O)[C@@H]1O[C@H]1C(=O)O)C(=O)NCCCCN=C(N)N`, the entry is “inactive”; as for `Cc1c(OC(C)C(=O)NCC2CCC(C(=O)O)CC2)ccc2c1oc(=O)c1ccccc12` (stereo not drawn), “inactive”; as for `CCOC(=O)c1cccc(NS(=O)(=O)c2cc(-c3cnc(C)o3)ccc2OC)c1`, 6.51 µM (active).
As for `CC(=O)NCCc1ccc(S(=O)(=O)Nc2ccc(C)c(S(=O)(=O)N3CCOCC3)c2)cc1`, the entry is “inactive”; as for `Cn1c(=O)c(=O)n(C)c2cc(NC(=O)c3ccccc3Br)ccc21`, “inactive”.
For the molecule `Cc1cc(Cl)c(S(=O)(=O)N(C)C)cc1OCC(N)=O`, the Potency entry was “inactive”.
For `CC(=O)NNc1cc(=O)c2c(=O)n(C)c(=O)n(C)c2[nH]1`, the Potency entry was “inactive”.
As for `COc1ccc(-c2c(C)cc3oc(=O)cc(-c4ccccc4)c3c2C)cc1OC`, the figure is 23.1 µM (active); as for `Cn1cc(-c2ccccc2)cc(C#N)c1=O`, “inactive”.
Consider `Fc1ccc(-c2nnc(CSc3nnc(-c4ccc5c(c4)OCO5)o3)o2)cc1`, for which the Potency result is “inactive”.
On to `Cc1ccc(C)c(NC(=S)NCC(c2cccnc2)N2CCOCC2)c1` (stereo not drawn), for which the Potency result is “inactive”.
Take `CCN(CC)C(=O)C(C)N1c2cccc3cccc(c23)S1(=O)=O` (stereo not drawn): the Potency is 16.4 µM (active).
The result for `COc1cc(OC)cc(-c2nc(=S)n3ccsc3n2)c1` reads “inactive”; that for `O=C(c1cccc(S(=O)(=O)N2CCCC2)c1)N(Cc1ccco1)C1CCS(=O)(=O)C1` (stereo not drawn), “inactive”; that for `Cc1nn(C(C)C(=O)NCCc2ccccc2)c(=O)c2c1sc1ccccc12` (stereo not drawn), 16.4 µM (active).
In the case of `COc1ccc(-c2csc3ncnc(N4CCN(S(=O)(=O)c5ccccc5C#N)CC4)c23)cc1`, the Potency was 16.4 µM (active).
For the molecule `COc1ccc2c(C(=O)c3ccc(C)cc3)n(CCC(N)=O)[n+]([O-])c2c1`, the Potency result is “inactive”.
Take `CCOc1ccc(-c2nnc(-c3ccco3)o2)cc1`: the Potency result was “inactive”.
As for `CN(C)c1nc(Nc2ccc(Cl)c(Cl)c2)nc(N(C)C)n1`, the figure is 10.3 µM (active); as for `O=C(Nc1ccccc1)N1CCN(Cc2ccccc2)CC1`, “inactive”; as for `O=C(Nc1ccc(N2CCCC2=O)cc1)c1cncc(Br)c1`, “inactive”.
The result for `COc1ccc(CCNC(=O)c2ccc(NC(=O)CC3SC(N4CCCCC4)=NC3=O)cc2)cc1OC` (stereo not drawn) reads “inactive”; that for `N/C(=N\OC(=O)Nc1ccccc1)c1ccno1`, “inactive”; that for `COc1ccc(Cl)cc1NC(=O)COc1ccc2c(c1)OCO2`, “inactive”.
On to `COc1ccccc1OCC(=O)Nc1nnc2n1CCS2`, for which the Potency result is “inactive”.
As for `Cn1c(CCNS(=O)(=O)c2ccc(F)cc2)nnc1SCc1cccnc1`, the entry is “inactive”; as for `COc1ccc(S(=O)(=O)N2CCOC2CNC(=O)C(=O)NCc2ccncc2)cc1C` (stereo not drawn), “inactive”; as for `C=CCN(CC=C)CCOc1ccccc1[N+](=O)[O-]`, “inactive”.
Turning to `CCc1ccc(OCCCn2c(CCCNC(=O)C3CCCCC3)nc3ccccc32)cc1`, the Potency was 4.47 µM (active).
Regarding `COC(=O)c1scc(-c2ccc(C)cc2)c1S(=O)(=O)Nc1cc(Cl)c(OC)cc1OC`, the Potency is 11.6 µM (active).
As to `O=C1C(=O)N(CCCN2CCOCC2)C(c2ccc([N+](=O)[O-])cc2)/C1=C(\O)c1ccc2c(c1)OCCO2` (stereo not drawn), the Potency result was “inactive”.
In the case of `CC1=CC(C)(C)NC(=S)N1NC(=O)c1ccccc1Cl`, the Potency result is “inactive”.
In the case of `NS(=O)(=O)c1ccc(NC(=O)COC(=O)c2ccco2)cc1`, the Potency entry was “inactive”.
As to `Nc1nnc(SCC(=O)NC2CCCc3ccccc32)s1` (stereo not drawn), the Potency result is “inactive”.
The result for `Cc1ccc(C)c(N2CCN(C(c3ccccc3)c3nnc(-c4ccccc4)o3)CC2)c1` (stereo not drawn) reads 23.1 µM (active); that for `C=CCn1cnc2scc(-c3ccccc3)c2c1=O`, “inactive”.
As for `COC(=O)/C(C#N)=C/c1occc1C`, the entry is “inactive”; as for `COC(=O)c1c(NC(=O)c2cc(=O)c3c(C)cc(C)cc3o2)sc2c1CCCC2`, “inactive”.
The result for `Cc1ccc(CCNC(=O)c2nnc(Cc3cccc(F)c3)o2)cc1` reads “inactive”.
With `O=C(CN1CCOCC1)Nc1ccc(NC(=O)CN2CCOCC2)c(Cl)c1`, the Potency result is “inactive”.
As for `CCCCCN1CC(O)=C(c2nc(-c3ccc(Cl)cc3)cs2)C1=N`, the entry is “inactive”.
As for `O=C(Cn1nnc(N2CCCCC2)n1)c1ccc(Cl)c(Cl)c1`, the entry is “inactive”.
Turning to `Cc1cc(C(=O)NCCc2ccc(Cl)cc2)c(C)o1`, the Potency result was “inactive”.
Turning to `CS(=O)(=O)N1CCCCC1c1cc(C(=O)NCc2ccccc2)no1` (stereo not drawn), the Potency result was “inactive”.
